Inconclusive results are not listed. Unless noted, calls come from the whole dose curve; as a rule, active = well fitted curve in either direction with a large enough effect (not every such curve was filed as active); inconclusive = small, poorly fitted or top-dose-only effect, or another doubt; inactive = flat fitted curve, though single readings scatter.
Experiments:
[1] = AP1 Signaling Pathway (AID 357); conditions: ME-180 AP-1-bla reporter, EGF-induced, beta-lactamase ratio, 5 h; at 17.2 µM (top of the series) unless noted;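 note: ME-180 reporter cells stimulated with EGF at its EC50 level; % is set by controls: 0 for no effect and ±100 for the full control effect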
Method in brief: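 AP-1-bla ME-180 cells, Opti-MEM + 0.5% dialyzed FBS, plated overnight 37 °C. Cpd titration + EC50 EGF, 5 h 37 °C. CCF4 2.5 h RT; ex 405, em 460/530 ratio → %activity, AC50.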

[2] = NFAT Signaling Pathway (AID 444); conditions: Jurkat NFAT-bla M1, carbachol, beta-lactamase ratio, 5 h; at 17.2 µM (top of the series) unless noted;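 note: carbachol stimulus at about its EC50 of 1 µM final; % is set by controls: 0 for no effect and ±100 for the full control effect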
Method in brief: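 Jurkat cells with NFAT-driven β-lactamase reporter and co-expressed M1 receptor, stimulated with carbachol (final 1 uM, ~EC50), compound titration, 5 h at 37 °C. CCF4 loaded 1 h at RT; 460/530 nm ratio gave %activity and AC50.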

[3] = Stat Signaling Pathway (AID 446); conditions: ME-180 (cervical carcinoma) SIE beta-lactamase reporter, IL-6 stimulated, 5 h; at 17.2 µM (top of the series) unless noted;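 note: ME-180 cervical cancer cells given 40 pM IL-6 alongside compound; SIE-controlled beta-lactamase reporter measured as 460/530 nm FRET emission ratio; % is set by controls: 0 for no effect and ±100 for the full control effect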
Method in brief: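 Normalization used AC90 stimulation (300 pM IL-6) and AC90 inhibition (125 nM pan-JAK inhibitor at 40 pM IL-6). The underlying signal is SIE-driven beta-lactamase in ME-180 cells after 5 h IL-6 exposure with compound.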

[4] = target: Glucocorticoid receptor (Homo sapiens) (UniProt P04150); assay: GR-GFP Redistribution (AID 450;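 active = compounds whose dose series gives a full or clear partial fitted curve of increased nuclear translocation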; note: potency is the fitted concentration of half-maximal effect)
Glucocorticoid receptor (Homo sapiens), sequence (P04150 whole entry, looked up): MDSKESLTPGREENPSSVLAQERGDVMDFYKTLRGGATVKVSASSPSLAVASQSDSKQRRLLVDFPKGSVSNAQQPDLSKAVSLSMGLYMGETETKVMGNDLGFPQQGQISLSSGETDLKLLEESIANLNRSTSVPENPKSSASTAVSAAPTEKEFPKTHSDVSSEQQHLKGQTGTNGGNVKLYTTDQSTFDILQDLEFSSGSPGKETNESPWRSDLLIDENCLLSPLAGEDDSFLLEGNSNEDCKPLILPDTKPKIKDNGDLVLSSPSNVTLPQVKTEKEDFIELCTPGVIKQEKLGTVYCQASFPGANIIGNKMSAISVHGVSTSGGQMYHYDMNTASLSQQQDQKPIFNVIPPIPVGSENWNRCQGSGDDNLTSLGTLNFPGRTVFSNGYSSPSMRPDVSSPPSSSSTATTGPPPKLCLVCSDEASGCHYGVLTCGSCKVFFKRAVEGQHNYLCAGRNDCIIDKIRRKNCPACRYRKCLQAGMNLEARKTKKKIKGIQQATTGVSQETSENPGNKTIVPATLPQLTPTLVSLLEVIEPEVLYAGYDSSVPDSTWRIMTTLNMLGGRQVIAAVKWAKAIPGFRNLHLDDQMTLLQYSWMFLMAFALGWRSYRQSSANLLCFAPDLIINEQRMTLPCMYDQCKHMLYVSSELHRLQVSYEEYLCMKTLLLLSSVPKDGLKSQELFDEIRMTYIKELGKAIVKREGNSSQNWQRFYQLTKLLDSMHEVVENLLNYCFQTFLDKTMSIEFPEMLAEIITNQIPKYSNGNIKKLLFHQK

Clc1ccc(-n2ncc3c(N4CCCC4)ncnc32)cc1
inactive: activity change, negative = inhibition [1] 3% | activity change, negative = inhibition [2] 6.28% | activity, negative = inhibition [3] -0.254% | Potency [4] > 20.6 µM

CCOC(=O)CNC(=O)Nc1ccccc1C(=O)OC
inactive: activity change, negative = inhibition [1] -9.77% | activity change, negative = inhibition [2] 12.3% | activity, negative = inhibition [3] 11.5% | Potency [4] > 20.6 µM

Brc1ccc(-c2cnnc(N3CCCC3)n2)cc1
inactive: activity change, negative = inhibition [1] -13.4% | activity change, negative = inhibition [2] 0.485% | activity, negative = inhibition [3] 6.79% | Potency [4] > 20.6 µM

Nc1nnnn1/N=C/c1cccs1
inactive: activity change, negative = inhibition [1] 7.92% | activity change, negative = inhibition [2] -9.98% | activity, negative = inhibition [3] 2.51% | Potency [4] > 20.6 µM

CCCCc1nc(N2CCOCC2)c(C#N)c2c1COC(C)(C)C2
inactive: activity change, negative = inhibition [1] -27.7% | activity change, negative = inhibition [2] 16.6% | activity, negative = inhibition [3] -1.34% | Potency [4] > 20.6 µM

O=S(=O)(/C=C/c1ccccc1)Nc1ccc2c(c1)OCO2
inactive: activity change, negative = inhibition [1] -20.8% | activity change, negative = inhibition [2] -26.9% | activity, negative = inhibition [3] -22.1% | Potency [4] > 20.6 µM

O=C(NCCCN1CCOCC1)C1(c2ccccc2)CCOCC1
inactive: activity change, negative = inhibition [1] 3.71% | activity change, negative = inhibition [2] -0.629% | activity, negative = inhibition [3] 5.62% | Potency [4] > 20.6 µM

CCOC(=O)C1=C(C)NC(=O)C1CC(=O)Nc1ccccc1 (stereo not given)
inactive: activity change, negative = inhibition [1] -1.66% | activity change, negative = inhibition [2] 25.9% | activity, negative = inhibition [3] 3.03% | Potency [4] > 20.6 µM

Cc1ccc(NC(=O)CSc2nnc(-c3ccco3)c(-c3ccco3)n2)cc1
inactive: activity change, negative = inhibition [1] 0.107% | activity change, negative = inhibition [2] -24.9% | activity, negative = inhibition [3] -23.9% | Potency [4] > 20.6 µM

COc1ccc(/C(O)=C2/C(=O)C(=O)N(CCN3CCOCC3)C2c2cccnc2)cc1OC (stereo not given)
inactive: activity change, negative = inhibition [1] -2.7% | activity change, negative = inhibition [2] 7.11% | activity, negative = inhibition [3] 6.33% | Potency [4] > 20.6 µM

CC(=O)C1=C(O)C(=O)N(c2ccc(C(=O)O)cc2)C1c1ccccc1 (stereo not given)
inactive: activity change, negative = inhibition [1] 5.75% | activity change, negative = inhibition [2] -2% | activity, negative = inhibition [3] 0.835% | Potency [4] > 20.6 µM

Cc1c(Cl)c(C(F)(F)F)nn1CC(=O)N1CCSCC1
inactive: activity change, negative = inhibition [1] 9.46% | activity change, negative = inhibition [2] 0.195% | activity, negative = inhibition [3] 5.37% | Potency [4] > 20.6 µM

CCOC(=O)c1ccc(NC(=O)Cn2nnc3ccccc32)cc1
inactive: activity change, negative = inhibition [1] -12.4% | activity change, negative = inhibition [2] 12.9% | activity, negative = inhibition [3] -15% | Potency [4] > 20.6 µM

CCOc1cccc(-c2nnc3sc(-c4ccc(C)cc4)nn23)c1
inactive: activity change, negative = inhibition [1] 18.5% | activity change, negative = inhibition [2] -19.6% | activity, negative = inhibition [3] 24.1% | Potency [4] > 20.6 µM

O=C(Nc1ccc2c(c1)OCO2)c1cc2n(n1)C(C(F)(F)F)CC(c1ccccc1)N2 (stereo not given)
inactive: activity change, negative = inhibition [1] 6.53% | activity change, negative = inhibition [2] 6.64% | activity, negative = inhibition [3] -1.67% | Potency [4] > 20.6 µM

COC(=O)COn1c(SCC(=O)OC)nc2ccccc2c1=O
inactive: activity change, negative = inhibition [1] 2.38% | activity change, negative = inhibition [2] 3.27% | activity, negative = inhibition [3] -1.3% | Potency [4] > 20.6 µM

CCC(=O)O[C@@H]1CC(=O)O[C@H](C)CC=CC=C[C@@H](O)[C@H](C)C[C@H](CC=O)[C@H](O[C@H]2O[C@H](C)[C@@H](O[C@H]3C[C@@](C)(O)[C@@H](OC(=O)CC)[C@H](C)O3)[C@H](N(C)C)[C@H]2O)[C@H]1OC
inactive: activity change, negative = inhibition [1] 1.11% | activity change, negative = inhibition [2] 8.88% | activity, negative = inhibition [3] -1.1% | Potency [4] > 20.6 µM

OC(CCCN1CCC(O)(c2ccc(Cl)cc2)CC1)c1ccc(F)cc1 (stereo not given)
inactive: activity change, negative = inhibition [1] -2.74% | activity change, negative = inhibition [2] -27.5% | activity, negative = inhibition [3] 4.61% | Potency [4] > 20.6 µM

Cc1ccc(OCC(=O)N(C)CCc2ccccn2)cc1
inactive: activity change, negative = inhibition [1] -3.13% | activity change, negative = inhibition [2] 5.19% | activity, negative = inhibition [3] 6.69% | Potency [4] > 20.6 µM

CCCCN1C(=O)C(O)=C(C(C)=O)C1c1ccc(OC)cc1OC (stereo not given)
inactive: activity change, negative = inhibition [1] 8.36% | activity change, negative = inhibition [2] 16.7% | activity, negative = inhibition [3] -4.22% | Potency [4] > 20.6 µM

CCCC1CC(=O)OC1(C)C(=O)CSc1n[nH]c(-c2ccccc2)n1 (stereo not given)
inactive: activity change, negative = inhibition [1] -6.44% | activity change, negative = inhibition [2] 8.59% | activity, negative = inhibition [3] -7.88% | Potency [4] > 20.6 µM

CC(=O)OC12CC3CC(C1)C(=NO)C(C3)C2
inactive: activity change, negative = inhibition [1] 9.34% | activity change, negative = inhibition [2] 1.23% | activity, negative = inhibition [3] 13.8% | Potency [4] > 20.6 µM

CCC(NC(=O)Nc1cc(OC)c(OC)c(OC)c1)(C(F)(F)F)C(F)(F)F
inactive: activity change, negative = inhibition [1] -13.9% | activity change, negative = inhibition [2] 14.9% | activity, negative = inhibition [3] -1.91% | Potency [4] > 20.6 µM

CCc1nnc(NC(=O)c2c(O)c3c([nH]c2=O)CCCC3)s1
inactive: activity change, negative = inhibition [1] -9.97% | activity change, negative = inhibition [2] 15.9% | activity, negative = inhibition [3] 4.12% | Potency [4] > 20.6 µM

O=C(CSc1nc2ccccc2s1)Nn1cnnc1
inactive: activity change, negative = inhibition [1] 3.59% | activity change, negative = inhibition [2] 2.13% | activity, negative = inhibition [3] 5.58% | Potency [4] > 20.6 µM
